Results published in PubChem BioAssay AID588345 (Broad Institute, 2011).
About 850 (65%) of roughly 1,300 compounds were called active. Another 1% or so got no clear call; they are omitted. How the calls were made is not given here. So high a share suggests a set chosen from earlier hits. Not all results are given here. Measured potencies and affinities stand elsewhere.

molecular target: Dual specificity tyrosine-phosphorylation-regulated kinase 1A (Rattus norvegicus) (UniProt Q63470); test: rat Dyrk1A kinase inhibitors, dose response, biochemical, cherry-pick, plate reader, 2124-01 (AID 588345); conditions: Dyrk1A kinase biochemical assay; series mostly up to 12 µM; activity change, negative = inhibition: at the top concentration

Activity change, negative = inhibition, inactive:
CC(=O)c1nc2ccccc2n1S(=O)(=O)c1ccc(Cl)cc1 4.3%, COc1cccc(C(=O)Nc2ccc(F)c(F)c2F)c1 -14%, O=C(Nc1cccnc1)c1scc2c1OCCO2 -3.85%, Cc1cc(C(=O)CSc2nn(-c3ccccc3)c(=S)s2)c(C)n1Cc1ccco1 0.28%, Cc1cc([N+](=O)[O-])nn1Cc1ccccc1F 10.6%, CC1CCC(NC(=O)c2cc(S(=O)(=O)N3CCCCC3)c[nH]2)CC1 (stereo not drawn) -4.92%, CN(C)CCNC(=O)c1cc2c(=O)n(C)c3ccccc3c2n1C -2.03%, CN1CCN(CCNC(=O)c2cc3c(=O)n(C)c4ccccc4c3n2C)CC1 13.7%, O=c1cc[nH]c2c1ccc1cccnc12 -34.5%, COc1ccc2[nH]c(C)c(CCN(Cc3cccs3)C(=S)Nc3ccccc3OC)c2c1 -2.48%, CN1CCc2c(sc3nc(NN)n(-c4ccc(Cl)cc4)c(=O)c23)C1 -1.13%, O=C(N/N=C/c1ccccn1)c1cc(-c2ccccc2Cl)n[nH]1 -32.5%, CN(C)CCNC(=O)c1cc2c(s1)-c1ccccc1OC2 -11.7%, O=C(Nc1cccc(-c2cn3cccnc3n2)c1)c1ccc(Br)o1 -35.3%, O=C(COc1ccccc1)Nc1cccc(-c2nn[nH]n2)c1 -0.144%, COc1cc(C(C)=O)ccc1Oc1ncnc2c1cnn2-c1ccccc1 2.65%, c1ccc2c(c1)Nc1ccncc1S2 -73.4%, COc1ccc(-c2csc3ncnc(Sc4nnnn4C)c23)cc1 3.58%, Cc1ccc2oc(=O)c3cnn(CC(=O)NC4CCCCC4C)c3c2c1 (stereo not drawn) 5.08%, N=C1S/C(=C\c2ccc(O)cc2)C(=O)N1c1ccc(F)cc1 -8.53%, O=C(Nc1nc2ccccc2s1)c1ccc(OCC2CCCO2)cc1 (stereo not drawn) -8.24%, O=C(NC(Nc1nc2ccc([N+](=O)[O-])cc2s1)(C(F)(F)F)C(F)(F)F)c1ccccc1 15.1%, Cn1c(=O)c2c(nc(NCc3ccco3)n2CC(O)COc2ccccc2)n(C)c1=O (stereo not drawn) 10.4%, C=CCn1c(SCC(=O)Nc2nc3ccccc3s2)nc(O)c(CC)c1=O -7.59%, CC(C)NS(=O)(=O)c1ccc(OCC(=O)N(C)Cc2ccccc2)cc1 8.65%, COc1ccc(NC(=O)N(C)C[C@H]2Oc3ccc(NC(=O)CCN4CCOCC4)cc3C(=O)N([C@H](C)CO)C[C@@H]2C)cc1 -2.3%, CC[C@@](C)(NS(=O)(=O)OCC(Cl)(Cl)Cl)c1ccccc1 -6.36%, O=C1C2C(c3ccccc3)CC=CC2[C@H](c2ccoc2)N1Cc1ccccc1 (stereo partly drawn) -3.28%, CCN1CCN(c2nc(Nc3cccc(C)c3)nc(N)c2[N+](=O)[O-])CC1 7.23%, Nc1nc(NCCCN2CCOCC2)nc(Nc2ccccc2)c1[N+](=O)[O-] 13.6%, O=C(c1ccc(Cl)c(Cl)c1)N1CCC(=O)N(C(COCc2cccc(C(F)(F)F)c2)Cc2ccccc2)CC1 (stereo not drawn) 0.743%, O=c1c2ccccc2nnn1CSc1nnc(-c2ccc3c(c2)OCO3)o1 -18.6%, O=C(O)c1ccc(-n2cc(-c3cc4ccccc4oc3=O)[nH]c2=S)cc1 -81.2%, COc1cccc(/C=C2\Oc3ccc(O)cc3C2=O)c1O -2.86%, Oc1ccc(-c2[nH]ncc2-c2nc3ccccc3s2)c(O)c1 -0.073%, CNc1nc2c(N)ncnc2n1[C@H]1O[C@@H](CO)[C@H](O)[C@@H]1O 7.57%, Nc1nc(SCc2ccc([N+](=O)[O-])cc2)c2ncn(C3OC(CO)C(O)C3O)c2n1 (stereo not drawn) 12.1%, CCC1COCCS(=O)(=O)N1Cc1ccccc1 (stereo not drawn) 16.5%, Oc1ccc2c(ccc3[nH]cnc32)c1 -2.1%, COC(=O)NNC(=O)COc1ccc(Cl)cc1 -0.602%, NNc1nccc(Nc2ccccc2C(=O)O)n1 -81.3%, COc1nc(C)ccc1-c1noc(-c2ccccn2)n1 -4.21%, O=C(Cn1cc(COc2ccccc2C(F)(F)F)nn1)c1ccc(O)cc1 -13.4%, Cc1ccsc1/C=N/Nc1ncnc2nc[nH]c12 -0.099%, Fc1ccccc1/C=N/Nc1ncnc2nc[nH]c12 11.1%, CCCCNC(=S)Nc1ccc2cn[nH]c2c1 -0.332%, O=c1c2c(O)cc(O)cc2oc2c(O)ccc(O[C@H]3O[C@@H](CO)[C@H](O)[C@@H](O)[C@@H]3O)c12 13.6%, O=C1C=CC(O)(c2cc(=O)c3c(O)cc(O)cc3o2)C=C1 -5.93%, CS(=O)(=O)Nc1ccc(-c2ccc(/C=C3\SC(N)=NC3=O)o2)cc1 -4.55%, COc1ccc2c(Cl)c(C(N)=O)sc2c1 0.271%, CSc1nc(SCC(=O)NCc2ccco2)c2c3c(sc2n1)CN(C)CC3 -30.4%, CC(C)Oc1ccc(C(CC(=O)NCc2ccco2)c2ccccc2)cc1 (stereo not drawn) 6.23%, COc1ccc2c(c1)[nH]c1c(Cl)ncnc12 5.9%, CCOC(=O)c1ccc(NC(=S)Nc2ccc(Br)cc2N)cc1 -4.3%, COc1ccc(-n2ccc(-c3nn(-c4cccc(C(F)(F)F)c4)ccc3=O)n2)cc1 4.68%, Cc1ccc(/C=c2\sc3n(c2=O)CN(c2ccc(Br)cc2)CN=3)o1 -30.4%, O=C(O)c1ccc2c(c1)S(=O)(=O)c1cc(Cl)ccc1C2=O 6.12%, CCCCn1c(NCCO)nc2ccccc21 -2.66%, Clc1ccc2[nH]c3c(c2c1)CCc1cn[nH]c1-3 -37.9%, Cc1ccccc1/C=N/Nc1ncnc2nc[nH]c12 -20.2%, CC(=O)c1ccc(NC(=S)Nc2ccc3cn[nH]c3c2)cc1 -17.4%, COc1ccc(N=Nc2c(C)n[nH]c2C)cc1 4.04%, N#CCC(N)=C(C#N)C#N -1.58%, CC1OC(OCC2OC(Oc3c(-c4ccc(O)cc4)oc4cc(O)cc(O)c4c3=O)C(O)C(O)C2O)C(O)C(O)C1O (stereo not drawn) -20%, CCCCn1c(N2CCC(Cc3ccccc3)CC2)nc2c1c(=O)[nH]c(=O)n2C -5.72%, Cc1cccc(OCC(=O)Nc2nc3ccc([N+](=O)[O-])cc3s2)c1 5.01%, COc1ccc(-c2ccc(=O)n(Cc3cccc([N+](=O)[O-])c3)n2)cc1 -43.7%, CC1(C)Nc2ccc(O)cc2-c2c1ssc2=S -1.72%, CCC(C)CCN1C(Nc2ccccc2)=NC[C@@H]1Cc1ccccc1 (stereo partly drawn) -7.86%, COc1ccc(N2C(=O)C3CCCN3C2c2cc(OC)c(OC)c(OC)c2)cc1 (stereo not drawn) 1.89%, CCOC(=O)C1CCCN(c2c(NCCCN3CCCC(C)C3)c(=O)c2=O)C1 (stereo not drawn) -0.476%, CCCOc1ccc(/C=N/NC(=O)CN2CCCCC2)cc1 -2.8%, COc1ccc(/C=C2\SC(N3CCc4ccccc4C3)=NC2=O)cc1 -31.4%, Cc1cccc(NC(=S)NN2CCN(C)CC2)c1 -6.09%, O=C1[C@H]2[C@H](C=CC[C@H]2C(=O)N2CCOCC2)CCN1Cc1ccccc1 5.23%, CCOC(=O)C1CCCN(c2c(NCCN(C)Cc3ccccc3)c(=O)c2=O)C1 (stereo not drawn) -7.74%, COCCN=C1N[C@@H](c2cccc(C(F)(F)F)c2)C(C(=O)OC)=C(C)N1Cc1ccccc1 -0.582%, O=C1OCc2cccc3cccc1c23 4.49%, Nc1ncnc(N)c1N=Nc1ccccc1 10.3%, CCN(CC)c1ccc(/C=C2\C(=O)c3ccc(C(=O)O)cc3C2=O)cc1 4.65%, CCOC(=O)C1=C(C)OC(N)=C(C#N)C1c1ccc(O)c(OC)c1 (stereo not drawn) 7.18%, O=c1[nH]c(=S)[nH]c2sccc12 -5.08%, O=C(COC(=O)c1cccs1)c1ccc2ccccc2c1 -4.36%, CCc1ccccc1NC(=O)C1CCCN(S(=O)(=O)c2ccc3c(c2)CC(C)N3C(C)=O)C1 (stereo not drawn) -3.11%, CCOC(=O)C(Cc1ccc(O)cc1)NC(=O)CCc1c[nH]c2ccccc12 (stereo not drawn) 0.971%, CC(C)(C)[C@H]1C=C(C(=O)N2CCN(Cc3ccccc3)CC2)O[C@@H](OCCCCO)C1 0.688%, COc1ccc2c(Cl)c(C(=O)N/N=C/c3cccnc3)sc2c1 7.43%, COc1ccccc1NC(=S)N/N=C/c1ccc(O)cc1 -0.12%, Cc1ccc(CN2CCN(c3ncccn3)CC2)o1 -2.31%, O=C1CCN(CCCc2ccccc2)CCN1[C@H](CO)c1ccccc1 5.58%, Oc1ccc(-c2nc3ncccn3c2Nc2ccc3c(c2)OCO3)cc1 0.488%, O=[N+]([O-])c1ccc(O)c(C=NNc2ccc(S(=O)(=O)O)cc2)c1 2.14%, Cc1cccc2nc(-c3cccc(NC(=O)c4ccc(Cl)cc4)c3)cn12 -7.42%, COc1ccc2c(c1)OC[C@H]1[C@H]2N2C(=O)CN(CC3CCCO3)C(=O)[C@@]2(C)[C@H]1c1ccccc1 (stereo partly drawn) 15.3%, COc1ccccc1-c1sc2ccccc2c1C#Cc1ccc(N(C)C)cc1 11.4%, O=C(O)c1cc(N/N=C/c2c(O)ccc3ccccc23)ccc1Cl -0.869%, N#Cc1c2ccc(O)cc2n2ccccc12 -4.28%, COc1cccc(-c2noc(N)c2C#N)c1 4.6%, COc1ccc2c(c1)CCc1cc(C(=O)O)sc1-2 -18.2%, COc1ccc2c(c1)CCc1cn3nc(C)cc3nc1-2 -83.2%, COC(=O)c1sc2cnccc2c1N -37.3%, COc1ccc(OC)c(C2=Nn3c(nnc3-c3ccco3)SC2)c1 10.8%, Brc1ccccc1C1=Nn2c(nnc2-c2ccccc2)SC1 -4.23%, CCOC(=O)C1CCCN(c2c(N3CCN(C4CCCCC4)CC3)c(=O)c2=O)C1 (stereo not drawn) -3.65%, CC(C)Oc1ccc(C2CNC(=O)C2)cc1 (stereo not drawn) 5.01%, COC(=O)c1c(-c2ccc(S(C)(=O)=O)cc2)sc2ccc(OC)cc12 3.56%, COC(=O)c1[nH]c2cc(OC)ccc2c1N -3.32%, Cc1ccc2c(c1)N(CC(=O)NC1CCCCC1)C(=O)c1cccnc1O2 5.4%, CCCCN(CC)CCCNC(=O)c1cc2cc3ccc(OC)cc3nc2o1 14%, CCN1CCN(CCCNC(=O)c2cc3cc4ccc(OC)cc4nc3o2)CC1 -30.7%, COCCNC(=O)c1cc2cc3ccc(OC)cc3nc2o1 -36.9%, COc1ccc2cc3cc(C(=O)NCCCN4CCC(C)CC4)oc3nc2c1 -21.4%, COc1cccc(Cn2nnc(C(=O)NCCc3ccc(Cl)cc3)c2N)c1 4.5%
